Each compound was assayed against AMP-activated protein kinase, AMPK (Homo sapiens) (UniProt P54646+O43741+P54619+Q9UGJ0+Q9Y478+Q13131+Q9UGI9) (assay: AMP-dependent Kinase enzyme assay. An in vitro enzyme assay that detects ADP turnover that is directly proportional to AMPK activity. This uses naive AMPK that is activated during the assay with MK-8722). Conditions: 30 µM.
Format: functional
Design: scale not given: direction of the effect not stated beside the values
In the case of `Cc1ccc(-n2ncc3c2CCCC3N)cc1C` (centres undefined), the Percent Effect is reported as 16.9%. `Cc1[nH]nc(CCC(=O)N2C[C@H]3CC[C@@H]2CN(C(=O)N(C)C)C3)c1C` was tested, and the Percent Effect was 0.209%. With `O=C(CCCn1ccnc1)NC1CCCN(c2ccccc2Cl)C1` (centres undefined) the Percent Effect was 6.12%. In the case of `CN1CSC[C@H]1C(=O)N1CCC(Cc2ccccc2F)CC1`, the Percent Effect is reported as 0.306%. `CCc1nc(C)c(C(=O)N2C[C@@H](C(=O)O)[C@H](C3CC3)C2)s1` gave a Percent Effect of 2.29%. With `NC(=O)c1cc(C2CCCN(CCc3ccc4c(c3)CCO4)C2)n[nH]1` (centres undefined) the Percent Effect was 3.33%. For `COCc1c(Br)cccc1NC(=O)N(C)CCO`, the Percent Effect was -5.13%. In the case of `Cc1ccc(CNCc2cccc(NC(=O)CCN3CCOCC3)c2)s1`, the Percent Effect is reported as -4.09%. Compound `CN1CCN(c2ncc(CNCCCc3cccc(F)c3)cn2)CC1` has a Percent Effect of 4.72%. Work on `CCn1cnnc1CCNS(=O)(=O)N1CCCC1c1ccco1` (centres undefined) yielded a Percent Effect of -10.7%. In the case of `CCN(CC)C1CCN(C(=O)Nc2cc(F)c(OC)c(F)c2)C1` (centres undefined), the Percent Effect is reported as -3.29%. `CCCn1nnnc1COC(=O)C1COc2ccccc2O1` (centres undefined) was tested, and the Percent Effect was 3%. Compound `CCc1nnc(C(C)N2CCN(CCC(C)(C)C)CC2)o1` (centres undefined) has a Percent Effect of 8.59%. Work on `Cc1csc(N2CCC(CCN3CCCC3=O)CC2)n1` yielded a Percent Effect of -12.1%. Compound `CCOCCC(=O)Nc1cccc(Cl)c1COC` has a Percent Effect of -0.185%. `CC(OCC1CC1)C(=O)Nc1ccn(Cc2ccccc2)n1` (centres undefined) showed a Percent Effect of 2.88%. `Cc1nn(C)c(C)c1C1CCCN1C(=O)c1ccc(C(N)=O)s1` (centres undefined) showed a Percent Effect of -0.19%. `COCCNc1ccc(CC2CCCN(c3ncccn3)C2)nn1` (centres undefined) gave a Percent Effect of 6.13%. Work on `O=C(O)[C@H]1C[C@H](C(=O)NCc2ccncc2)CN(CCC(F)(F)F)C1` yielded a Percent Effect of -2.07%. Compound `Fc1ccc(N2CCN(CCCc3cn[nH]c3)CC2)cc1` has a Percent Effect of 3.93%. In the case of `COc1cnc(N2CC(N3CCOCC3)C2)nc1-c1ccnn1C`, the Percent Effect is reported as -7.62%. Work on `CC(C)c1ocnc1C(=O)Nc1cccc(Cn2ccccc2=O)c1` yielded a Percent Effect of 8.27%. `Cc1noc(C(C)N2CCC(c3nc4ccccc4[nH]3)CC2)n1` (centres undefined) showed a Percent Effect of 1.83%. Work on `COC(=O)C1CCN(C(=O)Cn2ccc(-c3ccsc3)n2)CC1` yielded a Percent Effect of -3.29%. `CC(NCC(=O)Nc1ccc(N2CCCCCC2)cc1)c1cccs1` (centres undefined) was tested, and the Percent Effect was 16.8%. Compound `O=C(CCCN1CCCCC1)NC(C(=O)O)c1ccc(Cl)cc1` (centres undefined) has a Percent Effect of 6.04%. `NC(=O)c1csc(N2C[C@@H](CN3CCOCC3)[C@@H](CO)C2)n1` gave a Percent Effect of 3.19%. For `Cc1cc(CN(C)C(C(=O)O)c2cccc(C(F)(F)F)c2)on1` (centres undefined), the Percent Effect was 3.9%. With `CN1CCOC(CNC(=O)CCCc2ccccc2)C1` (centres undefined) the Percent Effect was -9.04%. `CC(C(=O)NC1(C#N)CCCCC1)N1CCc2c(ncn2C2CC2)C1` (centres undefined) was tested, and the Percent Effect was -1.93%. `Cc1ccc(CCCC(=O)N2CCC(=O)Nc3cccnc32)s1` showed a Percent Effect of -8.96%. `CCc1nc(CCNc2ncccc2C#N)sc1C` showed a Percent Effect of -3.24%. `COCC[C@]1(O)CCN(CC(=O)NCc2ccccc2C)C[C@H]1C` was tested, and the Percent Effect was 8.23%. `COCCN1CCCC2(CCN(c3cc(C)c(C#N)c(C)n3)C2)C1=O` (centres undefined) was tested, and the Percent Effect was -7.22%. `Cc1cnn(CCNCC(=O)N2CCN(c3ncccn3)CC2)c1` was tested, and the Percent Effect was -6.6%. `Cc1cccc(CN2CCOCC2c2[nH]ncc2C)n1` (centres undefined) was tested, and the Percent Effect was 16.3%. For `O=C1CN(C(=O)CC2C(=O)NCCN2CC2CCCCC2)CCN1` (centres undefined), the Percent Effect was -5.33%. `CCS(=O)(=O)Nc1ccc2[nH]c(C3CCC3)nc2c1` gave a Percent Effect of -4.1%. With `CCC(NCCn1cccn1)C(=O)Nc1cc(C)on1` (centres undefined) the Percent Effect was 2.9%.
